# Reference: PubChem BioAssay AID602329 (Broad Institute, 2012)
# Among all 360,000 compounds or so, about 510 (0.14%) were called active. This is one part of a sample in which actives are shown more often than they occur.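 Rule for the calls: active = mean normalized replicate activity at least 40 and at least half of replicates scoring 40 or more; inconclusive = only one of the two criteria met; inactive = mean below 40 and under half of replicates reaching 40.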
# Target: DNA repair and recombination protein RAD54-like (Homo sapiens) (UniProt Q92698)
# Test: inhibitors of human RAD54 branch migration, primary screen, biochemical, fluorescence, single point (AID 602329);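 note: 0% = median of neutral control wells and 100% = median of positive control wells; inhibitors cause a drop in the FAM fluorescence signal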
# Conditions: RAD54 Holliday junction branch migration, FAM/BHQ fluorescence; at 10.4 µM; hits give high values
# DNA repair and recombination protein RAD54-like (Homo sapiens), sequence (Q92698 whole entry, looked up): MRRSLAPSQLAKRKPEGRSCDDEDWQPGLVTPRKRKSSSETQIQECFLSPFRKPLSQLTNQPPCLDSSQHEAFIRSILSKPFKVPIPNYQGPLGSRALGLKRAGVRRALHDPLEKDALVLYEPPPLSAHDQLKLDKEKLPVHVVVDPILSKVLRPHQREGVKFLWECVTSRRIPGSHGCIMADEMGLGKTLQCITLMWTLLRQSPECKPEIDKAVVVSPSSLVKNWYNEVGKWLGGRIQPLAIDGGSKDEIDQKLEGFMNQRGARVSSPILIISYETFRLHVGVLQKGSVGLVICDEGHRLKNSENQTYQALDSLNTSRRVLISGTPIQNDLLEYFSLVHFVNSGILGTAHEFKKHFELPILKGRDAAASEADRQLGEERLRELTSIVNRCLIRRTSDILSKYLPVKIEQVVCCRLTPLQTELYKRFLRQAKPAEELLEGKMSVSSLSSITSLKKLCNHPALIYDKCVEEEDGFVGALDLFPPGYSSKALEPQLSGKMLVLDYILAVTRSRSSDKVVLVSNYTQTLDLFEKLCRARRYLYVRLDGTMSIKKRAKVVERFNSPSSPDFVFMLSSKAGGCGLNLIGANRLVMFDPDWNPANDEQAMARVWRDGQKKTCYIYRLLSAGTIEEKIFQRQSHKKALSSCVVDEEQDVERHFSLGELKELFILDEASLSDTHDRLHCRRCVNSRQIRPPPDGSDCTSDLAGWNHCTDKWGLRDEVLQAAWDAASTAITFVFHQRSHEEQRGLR
row,Structure (SMILES),inhibition
1,Cc1cc(C)c2nc3nc(C)cc(C)c3c(N)c2c1,96% (active)
2,CN1c2ccc(Br)cc2[C@@H]2[C@@H](CCN2S(=O)(=O)c2ccc(F)cc2)[C@@H]1CO,-1.32% (inactive)
3,C[C@@H]1CN([C@@H](C)CO)C(=O)Cc2cc(NC(=O)Nc3ccc(C(F)(F)F)cc3)ccc2O[C@H]1CN(C)C(=O)Nc1ccc(F)cc1,0.667% (inactive)
4,O=C(Nc1cccc(Cl)c1)c1cc([N+](=O)[O-])ccc1N1CCN(CCO)CC1,-11.1% (inactive)
5,N#Cc1ccccc1S(=O)(=O)N1CCN(Cc2c(O)ccc3ccccc23)CC1,1.29% (inactive)
6,CCC(=O)N(C)C[C@@H]1Oc2ncc(/C=C/c3ccccc3)cc2C(=O)N([C@@H](C)CO)C[C@H]1C,0.476% (inactive)
7,COc1cccc(NC(=O)Nc2ccc3c(c2)C(=O)N(C)C[C@@H](OC)[C@H](C)CN(CC2CC2)[C@H](C)CO3)c1,8.71% (inactive)
8,Cc1ccc(-n2c(=O)c(C#N)cc3c(=O)n4ccccc4nc32)cc1C,-1.05% (inactive)
9,CC(C)n1cnc2c(NCc3ccccc3)cc(OCC3CCN(C)CC3)cc21,78.7% (active)
10,COCC(=O)Nc1ccc2c(c1)C(=O)N(C)C[C@@H](OC)[C@H](C)CN(C(=O)CC1CC1)[C@H](C)CO2,3.23% (inactive)
11,CC(=O)N(C)C[C@@H]1Oc2cc(C#Cc3ccccc3F)ccc2S(=O)(=O)N([C@@H](C)CO)C[C@@H]1C,-0.527% (inactive)
12,O=C(C[C@H]1CC[C@@H](NC(=O)c2ccccc2)[C@@H](CO)O1)NCc1ccncn1,-7.18% (inactive)
13,C[C@H]1CCCCO[C@@H](CN(C)C(=O)c2ccccc2)[C@@H](C)CN([C@@H](C)CO)C(=O)c2cc(NS(=O)(=O)c3cccs3)ccc2O1,-5.69% (inactive)
14,COc1ccc(S(=O)(=O)N2CCOCC2)cc1NC(=O)c1ccc(OCC(C)C)c(OC)c1,3.95% (inactive)
15,O=C(NCCCN1CCOCC1)c1cc(-c2ccccc2F)no1,-15.8% (inactive)
16,O=C([C@H]1[C@H](CO)[C@H]2Cn3c(ccc(C4=CCCCC4)c3=O)[C@@H]1N2)N1CCCCC1,-7.2% (inactive)
17,COc1cccc(-c2ccc3n(c2=O)C[C@@H]2[C@@H](CO)[C@H](C(=O)N4CCCCC4)N[C@H]32)c1,-5.16% (inactive)
18,CC(C)NC(=O)Nc1ccc2c(c1)C(=O)N([C@H](C)CO)C[C@@H](C)[C@@H](CN(C)Cc1ccncc1)O2,-0.866% (inactive)
19,CCN(CC)CCn1c2ccc(Cl)cc2c2nc(C)sc21,63.6% (active)
20,COC(=O)c1c(NC(=O)c2ccc(S(=O)(=O)N3CCOCC3)cc2)sc2c1CCN(C(C)C)C2,75% (active)
21,CO[C@@H]1CN(C)C(=O)c2ccc(NS(C)(=O)=O)cc2OC[C@H](C)NC[C@H]1C,0.663% (inactive)
22,O=C(N[C@@H]1C=C[C@H](CC(=O)N2CCOCC2)O[C@H]1CO)c1ccccn1,-0.273% (inactive)
23,C[C@H](CO)N1C[C@H](C)[C@H](CN(C)C)Oc2ncc(-c3ccncc3)cc2C1=O,8.42% (inactive)

row,Structure (SMILES),inhibition
1,CCCNC(=O)C[C@@H]1CC[C@H]2[C@@H](COC[C@@H](O)CN2Cc2ccccc2F)O1,6.11% (inactive)
2,CN1CCN(Cc2c(O)ccc3c2oc(=O)c2ccccc23)CC1,61.1% (active)
3,CNC[C@H]1OCCCC[C@@H](C)Oc2ccc(NC(=O)c3ccccc3)cc2C(=O)N([C@@H](C)CO)C[C@H]1C,6.8% (inactive)
4,C[C@@H](NC(=O)C[C@H]1C[C@H]2c3cc(NC(=O)C4CCOCC4)ccc3O[C@H]2[C@@H](CO)O1)c1ccccc1,-0.474% (inactive)
5,COc1ccc(NC(=O)Nc2ccc3c(c2)CC(=O)N([C@@H](C)CO)C[C@@H](C)[C@@H](CN(C)Cc2ccc(Cl)c(Cl)c2)O3)cc1,12.1% (inactive)
6,CC(=O)Nc1cc(-c2ccc(N3CCN(C)CC3)cc2)cn2c(-c3ccc(F)cc3)cnc12,36.5% (inactive)
7,O=C(NCCN1CCN(Cc2ccccc2)CC1)c1cc2c(=O)[nH]c3ccccc3c2s1,-0.046% (inactive)
8,Cc1ccc(S(=O)(=O)N(C)C[C@H]2Oc3ccc(NC(=O)C4CC4)cc3C(=O)N([C@H](C)CO)C[C@H]2C)cc1,8.82% (inactive)
9,Cc1ccc2nc3c(cc(C(=O)NCCc4ccccc4)c(=N)n3CC3CCCO3)c(=O)n2c1 (configuration not stated),12.1% (inactive)
10,CCCCCn1c(=O)c(C(=O)OCC)c(Cl)c2ccccc21,0.614% (inactive)
11,COc1ccc(S(=O)(=O)Nc2ccc3c(c2)C(=O)N([C@@H](C)CO)C[C@@H](C)[C@@H](CN(C)S(C)(=O)=O)O3)cc1,-4.67% (inactive)
12,CC1CCN(C(=O)CCNC(=O)c2ccccc2)CC1,-8.53% (inactive)
13,CCOc1ccc(OCCSc2nc3ccccc3n2CC(=O)O)cc1,-7.61% (inactive)
14,Cc1ccc(S(=O)(=O)Nc2ccc3c(c2)C(=O)N([C@H](C)CO)C[C@H](C)[C@H](CN(C)Cc2ccccc2)OCCCC[C@@H](C)O3)cc1,5.79% (inactive)
15,COC(=O)[C@@H]1[C@@H](CO)[C@@H]2Cn3c(ccc(-c4ccccc4)c3=O)[C@@H]2N1C(=O)C1CC1,-7.82% (inactive)
16,CCCCCCCCCCOC(=O)Cn1c(COc2ccc(C)cc2)[n+](C)c2ccccc21,50.3% (active)
17,CO[C@H]1CN(C)C(=O)c2ccc(NC(=O)C3CCOCC3)cc2OC[C@H](C)NC[C@H]1C,-0.243% (inactive)
18,CC(C)C(=O)Nc1ccc2c(c1)C(=O)N(C)[C@H]1CC[C@H](CC(=O)NCc3ccc(F)cc3)O[C@H]1CO2,7.1% (inactive)
19,CC(C)NC(=O)N(C)C[C@@H]1Oc2ncc(-c3ccc(C(=O)N(C)C)cc3)cc2C(=O)N([C@H](C)CO)C[C@H]1C,-0.445% (inactive)
20,COc1ccc(NC(=O)Nc2ccc3c(c2)CC(=O)N([C@@H](C)CO)C[C@H](C)[C@@H](CN(C)CC2CCCCC2)O3)cc1,3.95% (inactive)
21,Cc1cccn2c(=O)c3cc(C#N)c(=NC(=O)c4cccnc4)n(CC4CCCO4)c3nc12 (configuration not stated),-4.7% (inactive)
22,COc1ccc(NC(=O)Nc2ccc3c(c2)C(=O)N([C@H](C)CO)C[C@@H](C)[C@H](CN(C)Cc2ccccc2)O3)cc1,22.5% (inactive)
23,COc1ccc(CN(C)C[C@@H]2Oc3ccc(NC(=O)NC(C)C)cc3C(=O)N([C@@H](C)CO)C[C@H]2C)cc1,56.8% (active)

row,Structure (SMILES),inhibition
1,CO[C@@H](CN(C)C(=O)c1ccc2c(c1)OCO2)[C@@H](C)CN([C@H](C)CO)S(=O)(=O)c1ccccc1,2.31% (inactive)
2,N#C[C@@H]1[C@H](c2ccc(C#CC3CCCCC3)cc2)[C@@H](CO)N1S(=O)(=O)c1ccccc1,1.51% (inactive)
3,CCC(=O)N1C[C@H](C)[C@H](OC)CN(C)C(=O)c2ccc(NC(=O)Nc3ccccc3)cc2OC[C@H]1C,-3.3% (inactive)
4,C[C@@H]1CN([C@H](C)CO)C(=O)c2cccc(NC(=O)Nc3ccc4c(c3)OCO4)c2O[C@@H]1CN(C)Cc1ccccc1,-7.8% (inactive)
5,CO[C@@H]1CN(C)C(=O)c2cc(NC(=O)C3CCCC3)ccc2OC[C@@H](C)N(Cc2ccc(F)cc2)C[C@H]1C,-4.74% (inactive)
6,C[C@H](CO)N1C[C@H](C)[C@H](CN(C)S(=O)(=O)c2cccs2)Oc2c(NS(=O)(=O)c3ccc(Cl)cc3)cccc2C1=O,3.72% (inactive)
7,C[C@@H]1CN([C@H](C)CO)C(=O)c2cccc(NS(=O)(=O)c3ccc(Cl)cc3)c2O[C@@H]1CN(C)Cc1ccc(Cl)c(Cl)c1,-2.03% (inactive)
8,C[C@@H]1CN([C@@H](C)CO)C(=O)c2cc(NC(=O)CCN3CCOCC3)ccc2O[C@@H]1CN(C)S(=O)(=O)c1ccccc1,5.08% (inactive)
9,CC(C)NC(=O)Nc1ccc2c(c1)C(=O)N([C@@H](C)CO)C[C@@H](C)[C@H](CN(C)C(=O)NC1CCCCC1)O2,-6.48% (inactive)
10,CNC(=O)C[C@H]1CC[C@H]2[C@@H](COc3ccc(NC(=O)c4cccc(OC)c4)cc3C(=O)N2C)O1,7.1% (inactive)
11,C[C@@H]1CN([C@@H](C)CO)C(=O)c2cc(-c3ccncc3)cnc2O[C@@H]1CN(C)C(=O)C1CCCCC1,-1.52% (inactive)
12,CCC(=O)N(C)C[C@H]1Oc2ncc(-c3ccc(C)cc3)cc2C(=O)N([C@@H](C)CO)C[C@@H]1C,12% (inactive)
13,C[C@H](O)C#Cc1cnc2c(c1)C(=O)N([C@H](C)CO)C[C@@H](C)[C@@H](CN(C)C(=O)Nc1ccc(C(F)(F)F)cc1)O2,-3.33% (inactive)
14,C[C@H](CO)N1C[C@H](C)[C@@H](CN(C)S(=O)(=O)c2cn(C)cn2)Oc2ccc(N(C)C)cc2CC1=O,-0.235% (inactive)
15,CC(C)NC(=O)N(C)C[C@H]1Oc2ncc(-c3ccccc3F)cc2C(=O)N([C@@H](C)CO)C[C@@H]1C,-5.71% (inactive)
16,COc1cccc(C#Cc2ccc([C@H]3[C@@H](CO)N(C(=O)c4ccccn4)[C@H]3C#N)cc2)c1,-3.06% (inactive)
17,CN1c2ccc(-c3ccccc3)cc2[C@@H]2[C@@H](CCN2C(=O)c2ccccc2F)[C@@H]1CO,4.56% (inactive)
18,CC(C)CC#Cc1cnc2c(c1)C(=O)N([C@@H](C)CO)C[C@@H](C)[C@@H](CN(C)S(=O)(=O)c1cccs1)O2,12.1% (inactive)
19,COc1cccc2sc3cc(NCC[C@@H]4CCCN4C)ccc3c(=O)c12,94% (active)
20,CO[C@H]1CC[C@H]2CCOc3c(C#N)cccc3C(=O)N(C)CC3(CCCCC3)CC(=O)N(C)C[C@@H]1O2,-12.8% (inactive)
21,CC(C)NC(=O)Nc1ccc2c(c1)C(=O)N(C)[C@H]1CC[C@H](CC(=O)NCc3ccc(F)cc3)O[C@H]1CO2,7.11% (inactive)
